Assay outcomes from PubChem.
JMJD2A Tudor inh: JMJD2A Tudor domain (human) inhibition. O75164. AlphaScreen JMJD2A-Tudor / H3K4me3 peptide binding. Potency, µM (titrated, usually from 114 µM), inactives show at the highest dose activity change, negative = inhibition, usual class: inhibitors. 390,000 tested, 4.4% active. AID 504339; further: on the % scale 0 is the no-effect control and ±100 the full control effect; nearly all actives have a fitted effect of over 50% in size
Target sequence (O75164 whole entry, looked up, the tested form may be a part): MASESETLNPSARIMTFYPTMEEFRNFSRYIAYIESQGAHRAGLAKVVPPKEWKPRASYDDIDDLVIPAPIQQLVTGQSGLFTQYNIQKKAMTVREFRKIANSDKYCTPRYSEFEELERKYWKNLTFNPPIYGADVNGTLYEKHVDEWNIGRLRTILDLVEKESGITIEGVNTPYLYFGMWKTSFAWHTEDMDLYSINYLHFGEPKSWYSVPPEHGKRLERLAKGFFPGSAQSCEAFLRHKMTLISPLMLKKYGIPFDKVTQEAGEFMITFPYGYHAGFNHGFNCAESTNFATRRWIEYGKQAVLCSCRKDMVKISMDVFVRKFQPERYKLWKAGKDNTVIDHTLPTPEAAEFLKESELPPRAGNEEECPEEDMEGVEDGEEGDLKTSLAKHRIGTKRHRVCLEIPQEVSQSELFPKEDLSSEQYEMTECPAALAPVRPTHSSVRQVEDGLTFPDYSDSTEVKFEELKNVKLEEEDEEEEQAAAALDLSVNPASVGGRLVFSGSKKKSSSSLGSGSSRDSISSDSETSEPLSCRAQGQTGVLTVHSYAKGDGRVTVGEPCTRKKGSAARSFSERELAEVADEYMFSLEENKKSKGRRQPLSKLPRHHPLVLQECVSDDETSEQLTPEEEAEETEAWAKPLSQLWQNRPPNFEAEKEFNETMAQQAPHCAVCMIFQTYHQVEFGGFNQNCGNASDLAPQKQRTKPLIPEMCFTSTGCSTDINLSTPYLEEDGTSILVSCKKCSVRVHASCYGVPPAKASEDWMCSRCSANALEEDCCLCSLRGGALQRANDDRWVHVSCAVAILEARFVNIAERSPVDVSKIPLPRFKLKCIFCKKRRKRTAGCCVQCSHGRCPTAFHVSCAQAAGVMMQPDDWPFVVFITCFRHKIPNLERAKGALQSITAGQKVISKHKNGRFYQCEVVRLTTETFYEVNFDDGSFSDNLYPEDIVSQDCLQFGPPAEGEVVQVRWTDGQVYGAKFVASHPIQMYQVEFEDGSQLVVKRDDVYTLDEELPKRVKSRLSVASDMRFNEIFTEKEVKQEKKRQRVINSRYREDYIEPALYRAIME
BAZ2B block: inhibitors of human BAZ2B bromodomain; 360,000 tested, 4.4% active; Potency, µM (series often up to 114 µM), without a hit: at the top dose activity change, negative = inhibition, hits mostly inhibitors; AlphaScreen BAZ2B-H3K14Ac peptide displacement; Q9UIF8; further: on the % scale 0 is the no-effect control and ±100 the full control effect; nearly all actives have a fitted effect of over 60% in size
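Inhibition is scored as reduced AlphaScreen emission. The BAZ2B/b-H3(5-23)K14Ac complex (50 nM each) in PBS pH 7.4, 0.01% Tween-20 meets compound (up to 110 uM) for 30 min at RT before bead addition.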
HP1b binding inh: HP1-beta chromodomain-methylated histone interaction inhibition; AID 540317; Potency, µM (top dose mostly 114 µM), inactives show at the top dose activity change, negative = inhibition, usual class: inhibitors; 390,000 tested, 0.56% active; P83916; AlphaScreen HP1-beta / biotin-H3K9me3 peptide binding; further: nearly all actives have a fitted effect of over 70% in size
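Compound inhibition of the preformed complex between 50 nM HP1-beta and 50 nM biotinylated H3K9me3 peptide was read by AlphaScreen. Buffer was PBS pH 7.4 with 0.01% Tween-20. Incubations ran 30 min at room temperature, with 10 ug/mL donor/acceptor beads.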
Sfp inh: blocks B. subtilis Sfp PPTase activity. Biochemical Sfp PPTase activity, qHTS. Potency, µM, for inactives: largest response in the series, negative = inhibition, most hits filed as inhibitors. 310,000 tested, 3.5% active. AID 1490;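 further: the enzyme is Sfp with the accession as filed and its product quenches rhodamine fluorescence; 0% = enzyme reaction without inhibitor and -100% = no enzyme wells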
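Buffer: 50 mM Hepes-Na pH 7.6, 10 mM MgCl2, 0.01% Nonidet P-40, 0.01% BSA. Enzyme 15 nM, pre-exposed to compound 15 min; substrates then added and fluorescence change tracked over 30 min.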
G9a inh: blocks human histone lysine methyltransferase G9a; Potency, µM (highest dose often 102 µM), for the others: at the top dose activity, negative = inhibition, actives largely listed as inhibitors; Q96KQ7; 350,000 tested, 8.8% active; G9a H3K9 monomethylation, AlphaScreen, 2 h; further: on the % scale 0 is the no-effect control and ±100 the full control effect; nearly all actives have a fitted effect of over 75% in size
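AlphaScreen detection with an anti-monomethyl H3K9 antibody quantified product after a 2 h room-temperature reaction containing 500 nM biotinylated H3K9 peptide, 20 µM SAM and 20 nM enzyme, which had been preincubated 15 min with compound.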
* = called active by the depositor; u = inconclusive; x = no result given; ! = not active in a repeat; [ ] = dose if it differs, or a comment. Most compounds without a hit are left out; they make up all but 12% or so of the library. The call rests on the fitted dose curve; in most records, active means well fitted curve in the direction sought with a large enough effect; inconclusive means small, poorly fitted or top-dose-only effect, or another doubt; inactive means no such curve, though single readings can be large; an effect the other way counts as inactive or inconclusive. Potency means the concentration at half of the fitted maximal effect.

SMILES	JMJD2A Tudor inh	BAZ2B block	HP1b binding inh	Sfp inh	G9a inh
Clc1ccc(Sc2oc(/C=N/n3cnnc3)cc2Br)cc1	89µM*	10%	9%	-3%	-2%
O=C1CNC(c2ccccc2Cl)c2cc(Br)ccc2N1 (centres undefined)	u	4%	22%	15%	-9%
CN(C(=O)Cc1ccc(Cl)c(Cl)c1)[C@@H](CN1CCCC1)c1cccc(OCC(=O)O)c1	x	x	x	-2%	x
CCC(=O)Nc1cccc(-c2nnc(SCC(=O)NCc3ccco3)n2C)c1	-10%	-1%	24%	-12%	50µM*
Oc1cccc[c]1[Hg][Cl]	x	x	x	0.14µM*	u
CCOC(=O)C1(CCc2ccccc2)CCN(C2CCSCC2)CC1	-18%	-11%	20%	79µM*	x
CC1=NN(c2ccccc2)C(=O)C1/C=C1\C(=O)NC(=O)N(c2cc(C)cc(C)c2)C1=O (centres undefined)	-30%	u	-21%	-18%	u
O=C(CNC1CCCCC1)N1CCC2(CC1)OCCO2	3.2µM*	u	u	-6%	35µM*
O=P1(Oc2ccccc2)CC=CC(COC(c2ccccc2)(c2ccccc2)c2ccccc2)O1 (centres undefined)	-30%	x	20%	-3%	x
NC(Cn1ccc(=O)[nH]c1=O)C(=O)O (centres undefined)	x	x	x	x	11%[12.7 µM]
COc1cccc(CCNCc2cccc(C(F)(F)F)c2)c1	2.5µM*	56µM*	u	-7%	10µM*
CCN(CC)c1ccc(/C=C2/C(=O)NC(=O)N(CC3CCCO3)C2=O)cc1 (centres undefined)	-22%	u	0%	-6%	x
Clc1ccccc1N1CCN(Cc2ccc3c(c2)OCO3)CC1	28µM*	79µM*	u	-26%	-31%[12.7 µM]
CN1C(=O)/C(=C\c2ccc(Br)s2)C(=O)NC1=S	20µM*	u	8%	40µM*	7.1µM*
O=C(C[N+]12CCC(CC1)C(OC(=O)c1ccccc1)C2)c1ccc([N+](=O)[O-])cc1 (centres undefined)	-10%	-4%	32%	-1%	x
CC[C@]1(O)CC(O[C@@H]2CC(N(C)C)C(O)C(C)O2)c2c(cc3c(c2O)C(=O)c2c(O)cccc2C3=O)C1C(=O)OC (some centres undefined)	x	x	x	-4%	u
Cc1ccc2c(c1)CC1(CN2C)C(=O)NC(=O)N(c2cccc(C)c2C)C1=O (centres undefined)	-15%	-2%	49%	-8%	7.9µM*
C=CCn1c(O)c(C(C)=NCCO)c(=O)[nH]c1=O	-15%	-1%	-2%	15%	25%[2.33 µM]
N#C/C(=C\c1ccc(O)cc1)C(=O)O	-17%	x	28%	12%	x
CCOP(=O)(C#Cc1ccccc1)C(O)c1ccc(Br)cc1 (centres undefined)	-13%	0%	26%	3%	2%
CCOC(=O)c1cnc2c(ccc3ccccc32)c1Nc1ccc(N(C)C)cc1	11µM*	6.3µM*	10µM*	x	2.5µM*
CC[C@H]1CN2CC[C@@H]1C[C@H]2[C@@H](O)c1ccnc2ccc(OC)cc12	x	x	x	22%	6%[21.5 µM]
COc1ccc(Cn2c(O)c(C=Nc3c(C)n(C)n(-c4ccccc4)c3=O)c(=O)[nH]c2=O)cc1	-20%	u	26%	16%	-7%
Cc1cc(C)cc(N2C(=O)NC(=O)/C(=C\c3cc(C)n(C)c3C)C2=O)c1	-19%	-6%	6%	-8%	u
O=C(c1cn(Cc2ccccc2)c2ccccc12)N1CCCCC1	-11%	-7%	29%	-5%	26%
SMILES	JMJD2A Tudor inh	BAZ2B block	HP1b binding inh	Sfp inh	G9a inh
Clc1ccccc1CN1CCN(c2ccccc2Cl)CC1	5.6µM*	35µM*	u	-18%	13µM*
O=C1NC(=O)C(=Cc2ccc(-c3ccccc3[N+](=O)[O-])o2)C(=O)N1	u	u	-1%	22µM*	x
O=[N+]([O-])c1ccc(S(=O)(=O)N2CCn3cccc3C2c2ccccc2F)cc1 (centres undefined)	u	32µM*	13%	x	u
O=C(O)c1ccccc1-c1ccc(C=C2C(=O)N(c3ccccc3)C(=S)N(c3ccccc3)C2=O)o1	50µM*	71µM*	-17%	50µM*	18%[0.501 µM]
O=C(O)c1cccc2c1NC(c1cccc([N+](=O)[O-])c1)C1CC(Sc3ccccc3[N+](=O)[O-])C(Cl)C21 (centres undefined)	22µM*	22µM*	u	40µM*	16µM*
Cc1ccc(OP2(=O)Nc3cc(C)c(C)cc3S2)cc1 (centres undefined)	1.3µM*	x	-7%[57 µM]	x	x
O=C1NC(=O)N(Cc2ccccc2)C(=O)/C1=C\N1CCCc2ccccc21	-32%	-33%	15%	u	u
Cc1nn(Cc2ccccc2Cl)c(C)c1C(=O)NC1CCCc2ccccc21 (centres undefined)	1%	-1%	25%	-3%	9%[59 µM]
O=[N+]([O-])c1ccc(CNCCc2ccccc2)cc1	20µM*	50µM*	u	-19%	7.9µM*
CC(=O)NC(Cc1ccc(N(CCCl)CCCl)cc1)C(=O)O (centres undefined)	-10%	8%	25%	-1%	-25%[59 µM]
O=C(C[N+]12CCC(CC1)C(CO)C2)c1ccc([N+](=O)[O-])cc1 (centres undefined)	-7%	-13%	54%	5%	35µM*
O=C(O)CNC1c2ccccc2CSc2ccccc21 (centres undefined)	18µM*	x	5%	x	x
N#C/C(N)=C(/N)C#N	-20%	-36%	28%	x	12%[0.501 µM]
Cn1c(=O)oc2cc(S(=O)(=O)CCC(=O)N3CCN(c4ccccc4)CC3)ccc21	-8%	-3%	40%	11%	-5%
COc1ccc(CNC(=O)/C=C/c2ccc3[nH]cc(CCN(C)C)c3c2)cc1	-33%	u	20%	5%	40µM*!
CN(C)CCOc1ccc(/C(=C(/CCCl)c2ccccc2)c2ccccc2)cc1	25µM*	x	-18%	-28%	u
CCCCNC(=O)C1CCCN(Cc2nc(-c3ccc(Cl)cc3)oc2C)C1 (centres undefined)	-9%	u	34%	x	-24%[59 µM]
CCCCC/C=C\C/C=C\C/C=C\C/C=C\CCCC(=O)N[C@H](C)CO	x	x	x	22µM*!	1%[59 µM]
COC(=O)C(c1ccccc1)C1CCCCN1 (centres undefined)	x	x	x	-7%	15%[59 µM]
O=C(N/N=C/c1c(O)n(CCc2ccccc2)c(=O)[nH]c1=O)c1ccccc1	-35%	79µM*	39%	9%	x
Cc1ccccc1N1C(=O)NC(=O)/C(=C/c2ccc(N3CCOCC3)o2)C1=O	1%	-19%	28%	8%	u
CS(=O)(=O)NNP(=O)(NNS(C)(=O)=O)NC(=O)c1ccccc1	6%	-10%	31%	2%	56µM*
N[C@@H](Cn1ccc(=O)[nH]c1=O)C(=O)O	x	x	x	x	1.5µM*
Oc1ccc2c3c1OC1C(O)CC[C@]4(O)C(C2)N(CC2CCC2)CC[C@]314 (some centres undefined)	x	x	x	20%	-49%[2.33 µM]
O=C1CCCN1c1ccc(S(=O)(=O)O)cc1 (tested in a mixture with another compound)	-13%	-5%	15%	10%	-15%[59 µM]
